High-throughput results deposited in PubChem by Broad Institute.
Only some compounds are listed: those with a hit (about 6.7% of all), similar ones and a draw of the others.
C diff HTS: inhibitors of Clostridium difficile growth; Clostridium difficile clinical isolate growth, OD600, 24 h; stronger effect = lower value; growth activity, negative = inhibition, % at 16 µg/mL (by protocol); 0.25% of 86,000 active; AID 1259249;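 active means mean growth activity at or below -80% and every replicate also at or below -80%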;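 further: 0% = DMSO wells and -100% = levofloxacin 16 µg/mL wells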
T cruzi growth-1: inhibitors of T. cruzi proliferation; 5.9% of 77,000 active; AID 624255; T. cruzi beta-gal in NIH3T3, GalScreen luminescence, 90 h; inhibition, % at 8.34 µM;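 active means mean inhibition above about 93%, with at least 55% of replicates each passing it, limit read from the data, passing the limit was not always enough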
Pf Dd2 growth: blocks growth of Plasmodium falciparum Dd2 parasites | P. falciparum Dd2 growth, SYBR Green, 72 h; stronger effect = lower value | activity change, % at 10 µM | 2.3% of 94,000 active; in the data active means activity change below about -80%
T cruzi growth-2: Trypanosoma cruzi proliferation inhibition; inhibition, % at 8.35 µM; shares compounds with T cruzi growth-1; 72% of 5,600 active; T. cruzi beta-gal in NIH3T3, GalScreen luminescence, 90 h;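 active means mean replicate inhibition above about 95% and at least 55% of replicates individually reaching it, limit read from the data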
T cruzi growth-3: blocks T. cruzi growth in NIH3T3 host cells. shares compounds with T cruzi growth-1. AID 651740. 21% of 5,600 active. inhibition, % at 2.09 µM. T. cruzi beta-gal in NIH3T3, GalScreen luminescence, 90 h;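 active means mean inhibition above about 95%, with at least 55% of replicates also reaching it, limit read from the data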;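 further: plate controls were neutral control median for no effect and positive control median for full effect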
3T3 cytotox: kills mouse NIH/3T3 fibroblasts. shares compounds with T cruzi growth-1. NIH/3T3 viability, CellTiter-Glo ATP luminescence, 90 h. cytotoxicity (signal decrease), % at 8.35 µM. 14% of 5,600 active;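 active means mean signal decrease across replicates above about 35% based on untreated-well scatter, with enough replicates individually passing, limit read from the data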;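 further: 0% = median of neutral control wells and 100% = median of positive control wells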
NIH3T3 tox 2: NIH/3T3 (mouse) viability loss; inhibition, % at 24.9 µM; NIH/3T3 viability, CellTiter-Glo ATP luminescence, 90 h; AID 651744; 56% of 5,600 active; shares compounds with T cruzi growth-1;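 active means mean loss of cell viability signal at or above a set limit, and enough replicates individually reaching it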;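 further: 0% = median of neutral control wells and 100% = median of positive control wells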
* = called active by the depositor; ? = inconclusive; . = no result given.

SMILES | C diff HTS | T cruzi growth-1 | Pf Dd2 growth | T cruzi growth-2 | T cruzi growth-3 | 3T3 cytotox | NIH3T3 tox 2
Cc1ccc(OC(=O)N(C)C[C@@H]2OCc3ccccc3-c3c(n(C)c4ccccc34)C(=O)N([C@@H](C)CO)C[C@@H]2C)cc1 | 1 | . | -40 | . | . | . | .
O=C(Cc1ccncc1)N1CCCCN2[C@H](CO)[C@@H](c3ccc(C#Cc4ccccc4F)cc3)[C@H]2C1 | -5 | 58 | -44 | . | . | . | .
N#Cc1cccc(-c2ccc([C@@H]3[C@@H](CO)N4CCCCN(C(=O)Cc5ccccc5)C[C@@H]34)cc2)c1 | -1 | 22 | -3 | . | . | . | .
COC(=O)[C@H]1[C@H](CO)[C@H]2Cn3c(ccc(-c4ccc(F)cc4)c3=O)[C@@H]1N2Cc1cccnc1 | -6 | -110 | . | . | . | . | .
CC=Cc1ccc2n(c1=O)C[C@H]1[C@H](CO)[C@@H](C(=O)OC)[C@@H]2N1C(=O)CC1CC1 (mixture of isomers) | -1 | -10 | 7 | . | . | . | .
Cc1ccccc1-c1ccc([C@@H]2[C@H]3CN(C(=O)Cc4ccccn4)CCCCN3[C@H]2CO)cc1 | -16 | 99* | -2 | 68 | 27 | -6 | 9
N#Cc1cccc(-c2ccc([C@H]3[C@H]4CN(C(=O)Cc5ccccc5)CCCCN4[C@H]3CO)cc2)c1 | 10 | ? | -14 | 71 | -4 | 12 | 6
COC(=O)[C@@H]1[C@@H](CO)[C@@H]2Cn3c(ccc(-c4ccccc4F)c3=O)[C@H]1N2C(=O)C1CCC1 | -2 | 62 | 9 | . | . | . | .
O=C(Cc1ccccn1)N1CC2(C1)[C@H](c1ccccc1)[C@H](CO)N2Cc1ccccn1 | 2 | . | -9 | . | . | . | .
COc1ccc(C#Cc2ccc([C@@H]3[C@@H](CO)N4CCCCN(C(=O)Cc5ccccc5)C[C@@H]34)cc2)cc1 | 3 | 111* | -31 | 90 | 104* | -1 | 103*
COc1ccc(C#Cc2ccc([C@H]3[C@@H](CO)N4CCCCN(C(=O)Cc5ccncc5)C[C@@H]34)cc2)cc1 | 2 | 108* | -45 | 105* | 69 | 41* | 64*
COc1ccc(C#Cc2ccc([C@H]3[C@@H](CO)N4CCCCN(C(=O)Cc5cccnc5)C[C@H]34)cc2)cc1 | -4 | 115* | -62 | 102* | 85 | 46* | 103*
O=C(Cc1ccccc1)N1CCCCN2[C@H](CO)[C@@H](c3ccc(C#CC4(O)CCCC4)cc3)[C@H]2C1 | 0 | 88 | -3 | . | . | . | .
CCCC#Cc1ccc([C@@H]2[C@H](CO)N3CCCCN(C(=O)Cc4ccccn4)C[C@@H]23)cc1 | -6 | 55 | -51 | . | . | . | .
O=C(Cc1cccnc1)N1CCCCN2[C@H](CO)[C@@H](c3ccc(C#CC4(O)CCCC4)cc3)[C@@H]2C1 | 1 | 9 | 34 | . | . | . | .
O=C(Cc1ccncc1)N1CCCCN2[C@H](CO)[C@@H](c3ccc(C#CC4(O)CCCC4)cc3)[C@@H]2C1 | 0 | 105* | 9 | 1 | -7 | 9 | 17
COC(=O)C[C@H]1CC[C@@H]2NC[C@@H](O)COC[C@H]2O1 | -1 | 71 | -2 | . | . | . | .
CC(C)CC#Cc1ccc([C@@H]2[C@H](CO)N3CCCCN(C(=O)Cc4ccccn4)C[C@@H]23)cc1 | -10 | 97* | -33 | 108* | 73 | 15 | 104*
O=C(Cc1ccncc1)N1CCCCN2[C@H](CO)[C@H](c3ccc(C#CC4(O)CCCC4)cc3)[C@@H]2C1 | 3 | 93 | 13 | . | . | . | .
Cc1ccccc1-c1ccc([C@H]2[C@H]3CN(C(=O)Cc4ccccn4)CCCCN3[C@H]2CO)cc1 | 8 | ? | -11 | 51 | -1 | -17 | 8
O=C(Cc1ccccn1)N1CCCCN2[C@H](CO)[C@H](c3ccc(Br)cc3)[C@H]2C1 | -6 | 70 | 1 | . | . | . | .
O=C(Cc1ccccc1)N1CCCCN2[C@H](C1)[C@H](c1ccc(C#Cc3ccccc3)cc1)[C@@H]2CO | 5 | 131* | -8 | 104* | 57 | 33 | 104*
CC=Cc1ccc2n(c1=O)C[C@@H]1[C@@H](CO)[C@H](C(=O)OC)[C@H]2N1C(=O)CC (mixture of isomers) | -2 | 7 | . | . | . | . | .
COC(=O)[C@H]1[C@H](CO)[C@H]2Cn3c(ccc(C4=CCCC4)c3=O)[C@@H]1N2Cc1ccccn1 | -4 | -25 | . | . | . | . | .
COC(=O)[C@H]1[C@H](CO)[C@H]2Cn3c(ccc(-c4ccccc4F)c3=O)[C@@H]1N2C(C)=O | -4 | 41 | 7 | . | . | . | .
SMILES | C diff HTS | T cruzi growth-1 | Pf Dd2 growth | T cruzi growth-2 | T cruzi growth-3 | 3T3 cytotox | NIH3T3 tox 2
COc1ccc(-c2ccc([C@H]3[C@@H](CO)N4CCCCN(C(=O)Cc5ccncc5)C[C@H]34)cc2)cc1 | -5 | 88 | -4 | . | . | . | .
COc1ccc(-c2ccc([C@@H]3[C@H]4CN(C(=O)Cc5ccccc5)CCCCN4[C@H]3CO)cc2)cc1 | 4 | 79 | -7 | . | . | . | .
O=C(Cc1ccccn1)N1CCCCN2[C@H](C1)[C@@H](c1ccc(-c3ccc(F)cc3)cc1)[C@@H]2CO | -1 | 46 | -35 | . | . | . | .
COC(=O)C[C@H]1CC[C@H]2NC[C@H](O)COC[C@@H]2O1 | -1 | 60 | -10 | . | . | . | .
O=C(Cc1ccccc1)N1CCCCN2[C@H](C1)[C@@H](c1ccc(C#Cc3ccccc3)cc1)[C@@H]2CO | -2 | 115* | -34 | 98* | 73 | ? | 103*
O=C(Cc1ccccc1)N1CCCCN2[C@@H](CO)[C@H](c3ccc(-c4ccccc4)cc3)[C@@H]2C1 | 58 | 100* | 9 | 103* | 75 | 25 | 102*
C[C@H](CO)N1C[C@H](C)[C@H](CN(C)C(=O)Oc2ccccc2)OCc2ccccc2-c2c(n(C)c3ccccc23)C1=O | -2 | . | -13 | . | . | . | .
O=C(Cc1ccccn1)N1CCCCN2[C@@H](CO)[C@H](c3ccc(Br)cc3)[C@@H]2C1 | 7 | 89 | -34 | . | . | . | .
O=C(Cc1ccccn1)N1CCCCN2[C@H](CO)[C@@H](c3ccc(-c4ccc(F)cc4)cc3)[C@H]2C1 | -10 | 58 | 4 | . | . | . | .
N#Cc1cccc(-c2ccc([C@@H]3[C@H]4CN(C(=O)Cc5ccccc5)CCCCN4[C@H]3CO)cc2)c1 | -14 | 90 | -12 | . | . | . | .
COC(=O)[C@@H]1[C@@H](CO)[C@@H]2Cn3c(ccc(-c4ccccc4OC)c3=O)[C@H]1N2Cc1ccccc1 | -5 | -57 | . | . | . | . | .
COc1ccc(C#Cc2ccc([C@@H]3[C@@H](CO)N4CCCCN(C(=O)Cc5ccncc5)C[C@@H]34)cc2)cc1 | 28 | 117* | -75 | 104* | 76 | 21 | 102*
COc1ccc(C#Cc2ccc([C@@H]3[C@H]4CN(C(=O)Cc5cccnc5)CCCCN4[C@H]3CO)cc2)cc1 | -8 | 99* | -26 | 104* | 78 | 22 | 106*
COc1cccc(-c2ccc3n(c2=O)C[C@H]2[C@H](CO)[C@@H](C(=O)O)[C@@H]3N2Cc2ccccc2F)c1 | . | -37 | . | . | . | . | .
CCCNC(=O)[C@H]1[C@H](CO)[C@H]2Cn3c(cccc3=O)[C@@H]1N2CCC | -1 | 62 | 18 | . | . | . | .
N#Cc1cccc(-c2ccc([C@H]3[C@H]4CN(C(=O)Cc5ccncc5)CCCCN4[C@H]3CO)cc2)c1 | 3 | 105* | -8 | 84 | 35 | -3 | 47*
COc1ccc(C#Cc2ccc([C@H]3[C@H]4CN(C(=O)Cc5ccncc5)CCCCN4[C@H]3CO)cc2)cc1 | 0 | 107* | -64 | 98* | -82 | 77* | 98*
